# SMN2 splice up = increases expression of the SMN2 splice variant; 210,000 compounds, 2.8% hits; HEK293 SMN2-luciferase splicing reporter, luminescence, 30-36 h; Potency, µM (highest dose often 46.1 µM), most hits filed as activators; also: nearly all actives have a fitted effect of over 55% in size
#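 qHTS luciferase splicing reporter: luminescence rises when SMN2 exon 7 is included in transfected HEK293 cells. Compound exposure lasted 30-36 h at 37C, with 4.5 mM final sodium butyrate as control, followed by a ONE-Glo read.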
# FLuc counter = counter-screen for miR-21 project: firefly luciferase inhibitors or activators | P08659 | purified FLuc, Km substrates, luminescence inhibition | Potency, µM (doses to about 57.5 µM), hits mostly inhibitors | 360,000 compounds, 6.9% hits | AID 588342; also: nearly all actives have a fitted effect of over 55% in size
# Target sequence (P08659 whole entry, looked up): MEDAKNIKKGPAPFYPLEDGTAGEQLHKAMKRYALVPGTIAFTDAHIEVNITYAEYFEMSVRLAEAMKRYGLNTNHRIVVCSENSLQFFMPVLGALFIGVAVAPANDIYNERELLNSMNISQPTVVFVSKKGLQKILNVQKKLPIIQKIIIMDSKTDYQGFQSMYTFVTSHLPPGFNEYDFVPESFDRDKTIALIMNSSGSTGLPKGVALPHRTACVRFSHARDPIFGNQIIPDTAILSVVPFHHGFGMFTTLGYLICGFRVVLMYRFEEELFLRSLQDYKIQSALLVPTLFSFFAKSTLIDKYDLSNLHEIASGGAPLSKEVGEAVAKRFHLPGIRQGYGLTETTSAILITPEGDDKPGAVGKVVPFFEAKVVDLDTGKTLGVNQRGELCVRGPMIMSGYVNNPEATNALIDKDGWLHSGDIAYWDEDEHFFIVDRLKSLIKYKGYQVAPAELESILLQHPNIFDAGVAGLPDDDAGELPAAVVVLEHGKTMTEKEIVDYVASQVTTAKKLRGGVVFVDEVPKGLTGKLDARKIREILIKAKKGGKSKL
#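 Purified P. pyralis luciferase (10nM final) with 10uM D-luciferin and 10uM ATP (Km levels) in 50mM Tris acetate pH 7.5, 10mM Mg acetate, 0.01% Tween-20, 0.05% BSA; qHTS 6-point titration, ~60 µM downward; luminescence read.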
# Rab9 promoter act = Rab9 promoter activation. Huh7 Rab9 promoter-luciferase reporter, luminescence, 24 h. Potency, µM (series often up to 9.22 µM), actives largely listed as activators. 320,000 compounds, 2.8% hits. AID 485297; also: nearly all actives have a fitted effect of over 60% in size
#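 Cells were plated at 1500 per well in reduced-serum medium with 10% FBS and left 2 h. Compound in DMSO was then added for 24 h at 37 °C. Reporter signal was read by luminescence after 10 min with luciferase detection reagent.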
# ELG1 genotoxic = inducers of genotoxicity in HEK293T ELG1-luciferase cells | 330,000 compounds, 1.3% hits | Potency, µM (top dose mostly 46 µM), usual class: activators | HEK293T ELG1-luciferase reporter, luminescence, 16 h; also: nearly all actives have a fitted effect of over 60% in size
#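 Luminescence read-out: rising ELG1-luciferase signal, reflecting elevated ELG1 protein under genetic stress, flags genotoxic compounds. Cells were treated for 16 hr at 37 °C before ONE-Glo detection.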
# NPC1 prom act = NPC1 promoter activation | 320,000 compounds, 2.4% hits | Potency, µM (titrated, usually from 9.22 µM), hits mostly activators | AID 485313 | Huh7 NPC1 promoter luciferase reporter, 24 h; also: nearly all actives have a fitted effect of over 60% in size
#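 NPC1 promoter–luciferase Huh7 cells; 24 h compound; luminescence.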
# Hits are given with their value; i = inactive; ? = inconclusive; nt = not tested or not shown; [ ] = remark or other dose. A selection: hits, their analogues and other compounds. The true share with any hit is near 7.5%. Calls follow the shape of the dose curve; as a rule, active = well fitted curve in the direction sought with a large enough effect; inconclusive = small, poorly fitted or top-dose-only effect, or another doubt; inactive = no such curve, though single readings can be large; an effect the other way counts as inactive or inconclusive.
SMILES,SMN2 splice up,FLuc counter,Rab9 promoter act,ELG1 genotoxic,NPC1 prom act
O=C(COc1ccccc1)NNc1nc2c(F)cc(F)cc2s1,i,i,i,i,i
Cc1ccc(-c2[nH]nc3c2C(c2cccnc2)C(C#N)=C(N)O3)cc1 (centres undefined),nt,i,i,nt,i
Cn1c(CO)cnc1S(=O)(=O)Cc1ccc([N+](=O)[O-])cc1,i,i,i,i,i
O=C(COc1ccc(Br)cc1Cl)NC(=S)Nc1ccccn1,nt,1.1µM,?,1.6µM,?
COc1ccccc1Nc1cc(C(=O)NC2CCCC2)c2ccccc2n1,i,12µM,i,i,i
Cc1cc(C(=O)Nc2nnc(C3CCCCC3)s2)cs1,i,i[2.3 µM],1.6µM,?,?
CSc1cccc(NC(=O)/C=C/c2ccc(Cl)cc2)c1,i,3.38µM,i,i,?
Cc1cc(=O)oc2c3c(cc(OCC(=O)NCCC(=O)O)c12)OC(C)(C)CC3,nt,i,i,i,i
CC(C)(C)c1ccc(S(=O)(=O)N2CCC(N3CCCCC3)CC2)cc1,nt,i,i,i,i
Cc1cc(C)nc(NC(=O)/C=C/c2ccccc2Cl)c1,13µM,3µM,?,?,?
Cc1ccc(/C=N/Nc2ccc(F)cc2F)s1,nt,13.5µM,?,?,1.58µM
Cc1ccc(CNC(=O)CCc2c(C)c3cc4c(C)coc4cc3oc2=O)cc1,i,i,nt,nt,nt
C=CC[C@H](CC(=O)N(CCO)Cc1ccccc1)C(=O)N[C@@H](C)COC(=O)[C@H](CC=C)CC(=O)OC(C)(C)C,nt,nt,nt,i,nt
CN(C)c1ccc(CNC(=O)CCn2cccn2)cc1,nt,i,nt,nt,nt
Cc1cc(C)c(S(=O)(=O)N2CCCCC2CCNC(=O)C(=O)NC2CC2)c(C)c1 (centres undefined),nt,i,i,i,i
Cn1c(-c2ccc3c(c2)OCO3)cnc1NCc1ccccc1,i,?,i,i,i
Cc1occc1C(=O)NNC(=O)Nc1ccc(F)cc1F,nt,i,i,i,i
CCNC(=S)Nc1cc2oc3ccccc3c2cc1OC,nt,?,i,i,i
O=C(Nc1ccc2c(c1)CCC2)c1ccc(Br)o1,12.6µM,6.75µM,3.16µM,6.51µM,3.55µM
CC(C)[C@@H]1NC(=O)c2cc([N+](=O)[O-])cc(F)c2NCCC[C@@H](C(N)=O)NC(=O)[C@H](CO)NC1=O,?,i,i,i,i
COc1ccc(CC(=O)OCC(=O)Nc2ccc(OC(F)F)cc2)cc1OC,nt,i,i,i,i
COc1ccc(/C=C/C(=O)c2ccc(C)c([N+](=O)[O-])c2)cc1O,i,4.78µM,i,i,i
Cc1ccc(-c2nn(-c3ccccc3)cc2C2CC(c3cccs3)=NN2C(=O)CCC(=O)O)cc1 (centres undefined),i,i,i,i,i
O=[N+]([O-])c1cc(/C=N/O)ccc1Oc1ccccc1Cl,i,19µM,i[1.84 µM],?,i
CC(NC(=O)c1cccc(NC(=O)c2nsc3ccccc23)c1)c1ccccc1 (centres undefined),nt,3.8µM,nt,nt,nt
SMILES,SMN2 splice up,FLuc counter,Rab9 promoter act,ELG1 genotoxic,NPC1 prom act
COc1ccccc1CNC(=O)C/C(C)=N/NC(=O)COc1ccc(C)cc1Br,i,i,i,i,i
O=C(Oc1ccc(Oc2ccccc2)cc1)N1CCC(O)CC1,nt,17µM,?,?,?
O=C(N/N=C/c1ccc(-c2ccccc2Cl)o1)c1ccccc1,?,13.5µM,i,i,i
O=C(NC(=S)Nc1ccc(Cl)c(C(=O)O)c1)c1cccc(COc2ccccc2)c1,nt,i,i,i,i
CCOC(=O)CSc1ncnc2c1cnn2-c1ccc(C)cc1,i,?,i,?,i
COc1ccc(-c2nc3cc(NC(=S)NC(=O)Cc4ccccc4)ccc3o2)cc1,i[1.84 µM],i,?,?,?
CC(=O)c1ccc(S(=O)(=O)NCCCC(=O)NCCc2ccccn2)cc1,i,i,i,i,i
O=C(Nc1cccc([N+](=O)[O-])c1)c1[nH]ncc1Cl,11.2µM,16.9µM,3.98µM,?,3.16µM
O=C(Cn1cc[n+](CC(=O)c2ccc(Cl)cc2Cl)c1)c1ccc(Cl)cc1Cl,nt,i,i,i,i
COc1ccc(Nc2cc(C(=O)NCc3ccccc3)c3ccccc3n2)cc1OC,i,i,nt,nt,nt
Cc1ccccc1-c1nnc(-c2ccc(Br)cc2)o1,?,?,?,9.2µM,?
O=C(O)c1cc(/C=C/c2ccc(N3CCOCC3)cc2)nc2ccccc12,?,0.48µM,?,i,?
Cc1ccc(/C=C/C(=O)Nc2ccc(S(=O)(=O)Nc3onc(C)c3C)cc2)cc1,nt,15µM,i,i,i

# Bioassay records from PubChem.
